Pf growth 48h: P. falciparum growth inhibition at 48 hours (one generation). P. falciparum luciferase growth in erythrocytes, 48 h. Potency, µM (titrated, usually from 28.7 µM), hits mostly inhibitors. 310,000 tested, 5.9% active
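Here the parasites carry a stable luciferase gene and grow inside erythrocytes in Albumax-based RPMI medium with compound for one erythrocytic cycle. Activity is scored as loss of luminescent signal.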
Shiga inhibitor: inhibitors of Shiga toxin in Vero cells | AID 2315 | Vero cells, Shiga toxin protein synthesis inhibition reporter | 290,000 tested, 9.2% active | inhibition, % at 38.7 µM; in the data active = inhibition mostly above about 28%, no sharp cut-off; inactive = mostly below about 43%
CHX counter: counter-screen for Shiga toxin inhibitors: cycloheximide protein synthesis inhibition; cell reporter, cycloheximide protein synthesis inhibition counterscreen; max response, %; 300,000 tested, 12% active; AID 2314; in the data active = max response mostly above about 13%, no sharp cut-off; inactive = mostly below about 14%; note: read at 38.3 µM for the half of the compounds with a filed dose
Giardia FBPA inh: blocks Giardia fructose-bisphosphate aldolase activity; A8B2U2; purified Giardia FBPA; Potency, µM (titrated, usually from 59.6 µM), usual class: inhibitors; 290,000 tested, 0.71% active; AID 2451; note: nearly all actives have a fitted effect of over 55% in size
Target sequence (A8B2U2 whole entry, looked up): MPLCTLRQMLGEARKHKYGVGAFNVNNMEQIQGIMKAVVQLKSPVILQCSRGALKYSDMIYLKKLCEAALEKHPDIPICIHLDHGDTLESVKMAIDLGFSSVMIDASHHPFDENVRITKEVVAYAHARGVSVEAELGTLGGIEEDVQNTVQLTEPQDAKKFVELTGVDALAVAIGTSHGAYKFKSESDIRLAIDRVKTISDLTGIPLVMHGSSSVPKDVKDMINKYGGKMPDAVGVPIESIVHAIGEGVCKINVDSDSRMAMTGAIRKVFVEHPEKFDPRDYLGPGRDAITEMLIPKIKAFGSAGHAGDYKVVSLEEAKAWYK
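Giardia FBPA (40 nM reagent) was preincubated 10 min at RT with compound (up to 57.5 uM final), then substrate plus GAPDH/TPI/NAD/arsenate coupling system with diaphorase/resazurin was added; resorufin fluorescence (525/598 nm) was read after 20 min.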
NS1 inh: inhibitors of influenza NS1 protein function. 270,000 tested, 0.4% active. AID 2326. Potency, µM (top dose mostly 46.1 µM); calls by dose curve; note: actives are rising curves; nearly all actives have a fitted effect of over 50% in size
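Growth recovery, yeast-based: influenza A NS1 expressed in S. cerevisiae causes slow growth, and suppressors are detected by OD600. The parent strain without NS1 is used as positive control.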
Pf growth 96h: P. falciparum growth inhibition at 96 hours. P. falciparum luciferase reporter growth, 96 h. Potency, µM (highest dose often 28.7 µM), usual class: inhibitors. 320,000 tested, 6.9% active
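Luminescence readout: decreased luciferase signal marks inhibited growth of reporter-expressing P. falciparum in infected red cells (2% hematocrit, 0.05% parasitemia final), exposed to compound two generations (96 h, 37 C, 5% CO2).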
Hits are given with their value; ! = not active in a repeat; [ ] = remark or other dose. Hits are enriched below; roughly 21% of the tested compounds scored in any of these assays. Unless noted, calls come from the whole dose curve; as a rule, active = well fitted curve in the direction sought with a large enough effect; inconclusive = small, poorly fitted or top-dose-only effect, or another doubt; inactive = no such curve, though single readings can be large; an effect the other way counts as inactive or inconclusive.

What do the screens show for `Cc1ccc(C)n1-n1cnc2sc3c(c2c1=O)CCCCC3`?
Shiga inhibitor: inactive; CHX counter: inactive; Giardia FBPA inh: inactive; NS1 inh: inactive; Pf growth 96h: inconclusive

Results for Cn1c(SCC(=O)c2ccccc2)nnc1-c1ccncc1 ?
Pf growth 48h: inactive; Shiga inhibitor: inactive; CHX counter: inactive; Giardia FBPA inh: inactive; NS1 inh: inactive; Pf growth 96h: inactive

What do the screens show for `O=C(Cn1c(=O)c2c(ncn2Cc2ccccc2)n(Cc2ccccc2)c1=O)N1CCc2ccccc21`?
Pf growth 48h: 3.3µM; Shiga inhibitor: inactive; CHX counter: inactive; Giardia FBPA inh: inactive; NS1 inh: inactive

How did Cc1cc(C)c2nc(NNC(=O)c3cc(-c4cccs4)nc4ccccc34)sc2c1 do in these assays?
Pf growth 48h: 1.9µM; Shiga inhibitor: inactive; CHX counter: inactive; Giardia FBPA inh: inactive; NS1 inh: inactive; Pf growth 96h: 3.3µM

What do the screens show for `Cc1cccc(C(=O)Nc2ccc(C)c(OC(=O)c3cccc(C)c3)c2)c1`?
Pf growth 48h: inactive; Shiga inhibitor: 193; CHX counter: 56; Giardia FBPA inh: inactive; NS1 inh: inactive; Pf growth 96h: inactive

How did O=C(CN1CCN(S(=O)(=O)N2CCCCC2)CC1)Nc1ccc(Br)cc1 do in these assays?
Pf growth 48h: inactive; Shiga inhibitor: inactive; CHX counter: inactive; Giardia FBPA inh: inactive; NS1 inh: inactive; Pf growth 96h: inactive

Results for COc1ccc(C2CC(=O)C3=C(C2)Nc2ccccc2NC3c2coc3ccccc3c2=O)cc1OC (stereo not given) ?
Pf growth 48h: 7.4µM; Shiga inhibitor: inactive; CHX counter: inactive; Giardia FBPA inh: inactive; NS1 inh: inactive; Pf growth 96h: inactive

How did CC(=O)c1ccc(-c2cccc(C3C4C=CCCC4(C)C(=O)N3Cc3ccccc3)c2)cc1 (stereo not given) do in these assays?
Shiga inhibitor: inactive; CHX counter: inactive; Giardia FBPA inh: inactive

What do the screens show for `CCc1nnc(NC(=O)c2cccc(C(=O)Nc3nnc(CC)s3)n2)s1`?
Pf growth 48h: inactive; Shiga inhibitor: inactive; CHX counter: inactive; Giardia FBPA inh: inactive; NS1 inh: inactive; Pf growth 96h: 9.3µM

How did Cc1ccccc1CS(=O)(=O)CCC(=O)NCc1ccc(F)cc1Cl do in these assays?
Pf growth 48h: inactive; Shiga inhibitor: inactive; CHX counter: inactive; NS1 inh: inactive; Pf growth 96h: inactive

Results for CC1(C)OC(C)(C)/C(=C/Nc2ccc(O)cc2)C1=O ?
Pf growth 48h: inconclusive; Shiga inhibitor: inactive; CHX counter: inactive; Giardia FBPA inh: 2.8µM; NS1 inh: inactive; Pf growth 96h: inconclusive

What do the screens show for `COc1ccccc1CC(=O)Nc1cc(C)ccn1`?
Pf growth 48h: inactive; Shiga inhibitor: 103; CHX counter: 45; Giardia FBPA inh: inactive; NS1 inh: inactive; Pf growth 96h: inconclusive

Results for CCNc1ccc(S(N)(=O)=O)cc1[N+](=O)[O-] ?
Pf growth 48h: inactive; Shiga inhibitor: inactive; CHX counter: inactive; Giardia FBPA inh: inactive; NS1 inh: inactive; Pf growth 96h: 12µM

Results for Cc1ccc(NC(=O)c2ccc(S(=O)(=O)N3CCCC3)cc2)nc1 ?
Pf growth 48h: inconclusive; Pf growth 96h: inactive

Results for COc1ccc(/C=C2\SC(=S)N(CCC(=O)Nc3cccc(O)c3)C2=O)cc1OC ?
Pf growth 48h: inactive; Shiga inhibitor: inactive; CHX counter: inactive; Giardia FBPA inh: inactive; NS1 inh: inactive; Pf growth 96h: inconclusive

What do the screens show for `CC1=NN(c2nc(-c3ccccc3)cs2)C(=O)C1N=Nc1ccccc1` (stereo not given)?
Pf growth 48h: inactive; Shiga inhibitor: 52.9; CHX counter: 43.4; Giardia FBPA inh: inactive; Pf growth 96h: inactive

What do the screens show for `O=C(CSc1nc2ccccc2s1)N1CCCCC1`?
Pf growth 48h: inactive; Shiga inhibitor: 124; CHX counter: 43; Giardia FBPA inh: inactive; NS1 inh: inactive

Results for CC1CCN(c2ccc(-c3nc(-c4ccccc4)no3)cc2[N+](=O)[O-])CC1 ?
Shiga inhibitor: 82; CHX counter: 44

How did CC(=O)Oc1ccc(-c2csc(Nc3ccc(Cl)cn3)n2)cc1 do in these assays?
Pf growth 48h: inactive; Shiga inhibitor: 39; CHX counter: 42; Giardia FBPA inh: inactive; NS1 inh: inactive; Pf growth 96h: inactive

How did CN(CC(=O)Nc1cccc(F)c1)C(=O)c1ccccc1CCc1ccccc1 do in these assays?
Pf growth 48h: 6.57µM; Pf growth 96h: inconclusive

How did Cc1ccccc1/C=N/NC(=O)c1ccc(-n2cnnn2)cc1 do in these assays?
Pf growth 48h: inactive; Pf growth 96h: inactive

Results for Cc1nc2nc(C)c(CCC(=O)N3CCN(c4ccccn4)CC3)c(C)n2n1 ?
Pf growth 48h: inactive; Shiga inhibitor: inactive; CHX counter: inactive; Giardia FBPA inh: inactive; NS1 inh: inactive; Pf growth 96h: inactive

How did Cc1ccccc1C1CCCN(C(=O)c2cc(COc3c(F)cccc3F)on2)C1 (stereo not given) do in these assays?
Pf growth 48h: inactive; Shiga inhibitor: inactive; CHX counter: inactive; Giardia FBPA inh: inactive; NS1 inh: inactive; Pf growth 96h: inactive

How did Cc1cccc(CS(=O)(=O)Cc2ccc(C(=O)NCc3cccnc3)o2)c1 do in these assays?
Pf growth 48h: inactive; Shiga inhibitor: inactive; CHX counter: inactive; Giardia FBPA inh: inactive; NS1 inh: inactive; Pf growth 96h: 1.85µM

Results for COCCn1c(N)c(Sc2ccc(Cl)cc2)c(=O)[nH]c1=O ?
Pf growth 48h: inactive; Shiga inhibitor: inactive; CHX counter: inactive; Giardia FBPA inh: inactive; NS1 inh: inactive; Pf growth 96h: inactive

What do the screens show for `Cc1ccc(C(=O)N(CC(C)C)c2c(N)n(Cc3ccccc3)c(=O)[nH]c2=O)o1`?
Pf growth 48h: inactive; Pf growth 96h: inactive

How did O=C(CCCNC(=O)c1ccc(Cl)cc1)Nc1ccccc1C(F)(F)F do in these assays?
Pf growth 48h: inactive; Shiga inhibitor: inactive; CHX counter: inactive; Giardia FBPA inh: inactive; NS1 inh: inactive; Pf growth 96h: inactive

What do the screens show for `CN(CCCC(=O)Nc1ccc(Br)cc1F)S(=O)(=O)c1ccccc1`?
Pf growth 48h: inactive; Shiga inhibitor: inactive; CHX counter: inactive; Giardia FBPA inh: inactive; NS1 inh: inactive; Pf growth 96h: 6.6µM

What do the screens show for `O=[N+]([O-])c1cnc2ccccc2c1`?
Pf growth 48h: inactive; Shiga inhibitor: inactive; CHX counter: inactive; Giardia FBPA inh: inactive; NS1 inh: inactive; Pf growth 96h: inconclusive

Results for Cc1c(/C(O)=C2\C(=O)C(=O)N(CCN(C)C)C2c2ccco2)cnn1-c1ccccc1 (stereo not given) ?
Shiga inhibitor: 67.3; CHX counter: 30.2; Giardia FBPA inh: inactive; NS1 inh: inactive; Pf growth 96h: inactive

Results for CCOC(=O)c1nnn(CC(=O)Nc2ccccc2)c1C(=O)OCC ?
Pf growth 48h: inactive; Shiga inhibitor: inactive; CHX counter: inactive; Giardia FBPA inh: inactive; Pf growth 96h: inconclusive

Results for O=C(Cn1c(=O)c2c(ncn2C2CCCC2)n(Cc2ccccc2)c1=O)N1CCc2ccccc21 ?
Pf growth 48h: 5.9µM; Shiga inhibitor: inactive; CHX counter: inactive; Giardia FBPA inh: inactive; NS1 inh: inconclusive; Pf growth 96h: inactive

What do the screens show for `Cc1ncc(CO)c(CN)c1O`?
Pf growth 48h: inactive; NS1 inh: inactive; Pf growth 96h: inactive

How did O=C(NCCCc1ccccc1)c1cnc2n(c1=O)CCS2 do in these assays?
Pf growth 48h: inactive; Shiga inhibitor: 63; CHX counter: 38; Giardia FBPA inh: inactive; NS1 inh: inactive; Pf growth 96h: inactive

Results for COc1ccccc1NC(=O)C(C)N1CCN(C/C=C/c2ccccc2)CC1 (stereo not given) ?
Pf growth 48h: 13.1µM; Shiga inhibitor: inactive; CHX counter: inactive; Giardia FBPA inh: inactive; NS1 inh: inactive; Pf growth 96h: inactive
